About 83,000 compounds went through this panel and 20% of them were active in at least one assay; those are over-represented in the sample as a whole.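 Percent growth is the endpoint: 0 to 100 indicates growth inhibition (40 means 60% inhibition), 0 means no net growth, and negative values indicate cell death.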 Unmarked numbers belong to inactive results. Calls of active or inactive are those of the source. The calls were made as follows: active = growth percent below 10; inactive = the rest.
Each molecule was assayed on HCT-116 colon (assay: NCI-60 one-dose screen, 48 h (100 = growth as untreated, 0 = no growth, -100 = all killed)). Conditions: 10 µM unless noted.
CCCn1cnc2c(c1=N)C(c1ccc(Cl)cc1)c1sc3c(CC)cccc3c1O2 (configuration not stated) was tested, and the growth was 12.1%.
Cc1ccc(C2=Nn3c(nnc3-c3ccccc3)SC2)cc1 showed a growth of 17.7%.
For Cc1ccc2sc3c(c2c1)OC(N)=C(C#N)C3c1ccc(Cl)cc1 (configuration not stated), the growth was 88%.
Molecule Cc1ccc(NC(=O)N[C@@H](Cc2cc(F)cc(F)c2)C(=O)NC2C(=O)N3C[C@H](O)C[C@H]3C(=O)N3CCCC[C@H]3C(=O)N[C@@H](CO)C(=O)N3C[C@H](C)C[C@H]3C(=O)O[C@H]2C)c(F)c1 (some centres not stated) has a growth of 18.1%.

What follows are molecules tested on HCC-2998 colon in the same assay as above. Conditions: 10 µM unless noted.
COc1cc(OC)c(S(N)(=O)=O)cc1C(C)=O was tested, and the growth was 106%.
O=S(=O)(Nc1ccc(I)cc1Cl)c1ccc(-c2cnc(C3CC3)o2)cc1 showed a growth of 78.6%.
For C=CCn1c(SCC(=O)Nc2ccc(C(=O)/C=C/c3cccc([N+](=O)[O-])c3)cc2)nnc1-c1c[nH]c2ccccc12, the growth was 86%.
CNC(=O)c1c(NC(=O)c2cccc(C(F)(F)F)c2F)sc2c1CCC(=O)C2 was tested, and the growth was 25.2%.
In the case of COc1ccc(C2c3sc4c(C)cccc4c3Oc3nc(CC(=O)Nc4ccccc4)[nH]c(=O)c32)cc1 (configuration not stated), the growth is reported as 93.8%.
For CCN1CCN(C(=O)[C@]23CCC(C)(C)C[C@H]2C2=CC[C@@H]4[C@@]5(C)Cc6c([nH]c7ccccc67)C(C)(C)[C@@H]5CC[C@@]4(C)[C@]2(C)CC3)CC1, the growth was 106%.
CN1c2ccccc2Sc2cc(C=C(C#N)C#N)ccc21 gave a growth of 97.3%.
CN1CCN(Cc2ccc(NC(=O)c3cncc(C#Cc4cnn5cccnc45)c3)cc2C(F)(F)F)CC1 showed a growth of 12.7%.
For N#Cc1cccc(/C(N)=N/C(N)=N/c2nc3ccccc3s2)c1, the growth was 55.7%.
In the case of NS(=O)(=O)c1ccc(Nc2nc(N/N=C/c3c[nH]c4ccccc34)nc(Nc3ccccc3)n2)cc1, the growth is reported as 52.6%.
For N#C/C(=C\c1ccc(-c2ccc(Cl)cc2Cl)o1)c1ccc(F)cc1, the growth was 105%.
For O=C1/C(=C/C=C/c2ccco2)SC(=S)N1C1CCCCC1, the growth was 97.3%.
Molecule O=C(Nc1cccc(Cl)c1)Nc1nc2ccc([N+](=O)[O-])cc2o1 has a growth of 24.3%.
For COc1cccc(C(=O)Nc2cccc(C#Cc3cccc4[nH]nc(N)c34)c2)c1, the growth was 45.9%.
COc1cc(OC)c(S(N)(=O)=O)cc1C(=O)/C=C/c1ccc(Cl)cc1 was tested, and the growth was 1.39% (active).
In the case of COc1cc2nc(Cl)nc(Nc3cccc(C4=Nc5c(N)nc(N)nc5NC(c5ccc(Br)cc5)C4)c3)c2cc1OC (configuration not stated), the growth is reported as 41.5%.
In the case of CC1=N[C@@H]2CN(C(=O)OC(C)(C)C)C[C@@H]2n2c1cc1ccccc1c2=O, the growth is reported as 107%.
With O=S(=O)(NCCNc1nccc(-n2cnc3ccccc32)n1)c1ccc(Br)cc1 the growth was 103%.
Cc1cc(-c2ccc(Cl)cc2)n(Cc2nnc(SCC(=O)Nc3ccc(S(N)(=O)=O)cc3)n2C2CCCCC2)n1 showed a growth of 110%.
For COc1cc(OC)cc(C(=O)Nc2sc3c(c2C(N)=O)CCC(=O)C3)c1, the growth was 88.3%.
With COc1cccc2cc(-c3cc4ccccc4[nH]3)/c(=N\NC(=O)c3ccc(Cl)cc3)oc12 the growth was 69%.
CC(C)(C)c1ccc(CC(=O)Nc2sc3c(c2C(N)=O)CCC(=O)C3)cc1 gave a growth of 25.5%.
In the case of c1cn2c(ccc3nc(-c4cn[nH]c4)c4c(c32)CCCC4)n1, the growth is reported as 87.2%.
With Clc1nc2ccccc2nc1-c1nnc(C2CCCCC2)o1 the growth was 104%.
Work on COc1ccc(-n2c(/C=C3\C(=O)Nc4ccccc43)ccc2CO)cc1 yielded a growth of 113%.
Work on N#Cc1ccccc1Cn1c2nc(=N)c3ccccc3c-2nc2ccccc21 yielded a growth of 60.2%.
COc1cc2nc(Cl)nc(Nc3cccc(C4=Nc5c(N)nc(N)nc5NC(c5ccc(F)cc5)C4)c3)c2cc1OC (configuration not stated) was tested, and the growth was 22.9%.
CCCn1cnc2c(c1=N)C(c1ccc(Cl)cc1)c1sc3c(CC)cccc3c1O2 (configuration not stated) was tested, and the growth was 17.8%.
Cc1ccc(C2=Nn3c(nnc3-c3ccccc3)SC2)cc1 was tested, and the growth was 39.9%.
Cc1ccc2sc3c(c2c1)OC(N)=C(C#N)C3c1ccc(Cl)cc1 (configuration not stated) gave a growth of 84.8%.
With Cc1ccc(NC(=O)N[C@@H](Cc2cc(F)cc(F)c2)C(=O)NC2C(=O)N3C[C@H](O)C[C@H]3C(=O)N3CCCC[C@H]3C(=O)N[C@@H](CO)C(=O)N3C[C@H](C)C[C@H]3C(=O)O[C@H]2C)c(F)c1 (some centres not stated) the growth was 31.2%.

What follows are molecules tested on KM12 colon in the same assay as above. Conditions: 10 µM unless noted.
COc1cc(OC)c(S(N)(=O)=O)cc1C(C)=O was tested, and the growth was 104%.
O=S(=O)(Nc1ccc2c(c1)OCO2)c1ccc(-c2cnc(C3CC3)o2)cc1 was tested, and the growth was 23.1%.
In the case of COc1cccc2c1CN(C(=O)c1ccc(O)c(C(=O)N3Cc4ccc(OCCC[P+](c5ccccc5)(c5ccccc5)c5ccccc5)cc4C3)c1)C2, the growth is reported as 44.4%.
O=S(=O)(Nc1ccc(I)cc1Cl)c1ccc(-c2cnc(C3CC3)o2)cc1 showed a growth of 26%.
For C=C(C=O)[C@@H]1CC[C@]2(CO)CC[C@]3(C)[C@H](CC[C@@H]4[C@@]5(C)CCCNC(C)(C)[C@@H]5CC[C@]43C)[C@@H]12, the growth was 1.61% (active).
In the case of CNC(=O)c1c(NC(=O)c2cccc(C(F)(F)F)c2F)sc2c1CCC(=O)C2, the growth is reported as 3% (active).
COc1ccc(C2c3sc4c(C)cccc4c3Oc3nc(CC(=O)Nc4ccccc4)[nH]c(=O)c32)cc1 (configuration not stated) was tested, and the growth was 92.7%.
COCCNc1ccc2ncc(C#Cc3cncc(C(=O)Nc4ccc(CN5CCN(C)CC5)c(C(F)(F)F)c4)c3)n2n1 was tested, and the growth was -9.09% (active).
CCN1CCN(C(=O)[C@]23CCC(C)(C)C[C@H]2C2=CC[C@@H]4[C@@]5(C)Cc6c([nH]c7ccccc67)C(C)(C)[C@@H]5CC[C@@]4(C)[C@]2(C)CC3)CC1 gave a growth of 86.2%.
In the case of CCn1c(SCC(=O)Nc2cccc(C(=O)/C=C/c3ccc(C)cc3)c2)nc2ccccc2c1=O, the growth is reported as 77.4%.
Molecule CN1c2ccccc2Sc2cc(C=C(C#N)C#N)ccc21 has a growth of 103%.
CN1CCN(Cc2ccc(NC(=O)c3cncc(C#Cc4cnn5cccnc45)c3)cc2C(F)(F)F)CC1 was tested, and the growth was 2.87% (active).
Work on N#Cc1cccc(/C(N)=N/C(N)=N/c2nc3ccccc3s2)c1 yielded a growth of 24.6%.
For N#C/C(=C\c1ccc(-c2ccc(Cl)cc2Cl)o1)c1ccc(F)cc1, the growth was 94.2%.
For O=C1/C(=C/C=C/c2ccco2)SC(=S)N1C1CCCCC1, the growth was 96.9%.
With O=C(Nc1cccc(Cl)c1)Nc1nc2ccc([N+](=O)[O-])cc2o1 the growth was 7.17% (active).
COc1cccc(C(=O)Nc2cccc(C#Cc3cccc4[nH]nc(N)c34)c2)c1 was tested, and the growth was 12.6%.
For COc1cc(OC)c(S(N)(=O)=O)cc1C(=O)/C=C/c1ccc(Cl)cc1, the growth was 1.9% (active).
COc1cc2nc(Cl)nc(Nc3cccc(C4=Nc5c(N)nc(N)nc5NC(c5ccc(Br)cc5)C4)c3)c2cc1OC (configuration not stated) was tested, and the growth was 24.3%.
For CC1=N[C@@H]2CN(C(=O)OC(C)(C)C)C[C@@H]2n2c1cc1ccccc1c2=O, the growth was 97.5%.
O=S(=O)(NCCNc1nccc(-n2cnc3ccccc32)n1)c1ccc(Br)cc1 gave a growth of 85.4%.
Work on Cc1cc(-c2ccc(Cl)cc2)n(Cc2nnc(SCC(=O)Nc3ccc(S(N)(=O)=O)cc3)n2C2CCCCC2)n1 yielded a growth of 108%.
With COc1cc(OC)cc(C(=O)Nc2sc3c(c2C(N)=O)CCC(=O)C3)c1 the growth was 12%.
In the case of COc1cccc2cc(-c3cc4ccccc4[nH]3)/c(=N\NC(=O)c3ccc(Cl)cc3)oc12, the growth is reported as 28.2%.
With CC(C)(C)c1ccc(CC(=O)Nc2sc3c(c2C(N)=O)CCC(=O)C3)cc1 the growth was -3.85% (active).
Molecule c1cn2c(ccc3nc(-c4cn[nH]c4)c4c(c32)CCCC4)n1 has a growth of 74.9%.
COc1cc(-c2nn(C(C)(C)C)cc2-c2ccnc(NCCCNS(=O)(=O)c3ccc(F)cc3)n2)ccc1Cl was tested, and the growth was 78.5%.
Clc1nc2ccccc2nc1-c1nnc(C2CCCCC2)o1 was tested, and the growth was 94.1%.
Work on CCCn1cnc2c(c1=N)C(c1ccc(F)cc1)c1sc3c(CC)cccc3c1O2 (configuration not stated) yielded a growth of 10.7%.
For COc1ccc(-n2c(/C=C3\C(=O)Nc4ccccc43)ccc2CO)cc1, the growth was 19.3%.
With N#Cc1ccccc1Cn1c2nc(=N)c3ccccc3c-2nc2ccccc21 the growth was 60.7%.
For COc1cc2nc(Cl)nc(Nc3cccc(C4=Nc5c(N)nc(N)nc5NC(c5ccc(F)cc5)C4)c3)c2cc1OC (configuration not stated), the growth was 34.1%.
In the case of CCn1c2ccccc2c2cc(-n3nncc3-c3ccccc3)ccc21, the growth is reported as 17.1%.
In the case of CCCn1cnc2c(c1=N)C(c1ccc(Cl)cc1)c1sc3c(CC)cccc3c1O2 (configuration not stated), the growth is reported as 15.6%.
For Cc1ccc(C2=Nn3c(nnc3-c3ccccc3)SC2)cc1, the growth was 36.4%.
For Cc1ccc2sc3c(c2c1)OC(N)=C(C#N)C3c1ccc(Cl)cc1 (configuration not stated), the growth was 45.5%.
Cc1ccc(NC(=O)N[C@@H](Cc2cc(F)cc(F)c2)C(=O)NC2C(=O)N3C[C@H](O)C[C@H]3C(=O)N3CCCC[C@H]3C(=O)N[C@@H](CO)C(=O)N3C[C@H](C)C[C@H]3C(=O)O[C@H]2C)c(F)c1 (some centres not stated) was tested, and the growth was 45.3%.

Source: PubChem BioAssay (NCI)
